15 molecules from PubChem BioAssay (NCI) can be followed below.

The panel holds about 83,000 compounds, 20% with a hit somewhere; the sample as a whole holds those more often.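 Growth was measured after 48 h exposure to one concentration of compound in 96-well plates. Values under 10 count as active.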 Unmarked numbers belong to inactive results. The source made the active and inactive calls.

Holding throughout (test): NCI-60 one-dose screen, 48 h (100 = growth as untreated, 0 = no growth, -100 = all killed)
Holding throughout (conditions): 10 µM unless noted

Experiment [1] deals with T-47D breast.
Experiment [2] concerns BT-549 breast.
The subject of experiment [3] is MDA-MB-435 melanoma.
Experiment [4] relates to SW-620 colon.
Experiment [5] deals with MCF7 breast.
The test system of experiment [6] is HCT-116 colon.
Experiment [7] deals with HCC-2998 colon.
In experiment [8] the test system is KM12 colon.

As for `CCNC(=O)Oc1ccc(/C(=C(\C)c2ccccc2)c2ccc(OCCN3CCCCC3)cc2)cc1`, the growth in experiment [1] was 24.1%; in experiment [2] it was 65.2%; in experiment [3] it was 65.5%; in experiment [4] it was 59.1%; in experiment [5] it was 25.8%; in experiment [6], 40.5%. Moreover, the growth was 84.9% in experiment [7] and 50.8% in experiment [8].

In the case of `C=CCn1c(-c2ccc(-c3nc4ccc(C)cc4[nH]3)cc2)n[nH]c1=S`, the growth in experiment [1] is 97.5%; in experiment [2], 100%; in experiment [3], 98.1%; in experiment [4], 112%; in experiment [5], 82.8%; in experiment [6] it was 106%. Further, the growth was 108% in experiment [7] and 105% in experiment [8].

Take `Cc1ccc(-n2nc3c(c(C#N)c2=O)CC(c2ccccc2[N+](=O)[O-])C([N+](=O)[O-])=C3O)cc1` (stereo not given): the growth in experiment [1] is 65.5%; in experiment [2], 93.2%; in experiment [3], 96.7%; in experiment [4], 89.1%; in experiment [5], 55.4%; in experiment [6], 86.9%. For the same molecule, the results for the growth in experiment [7] and in experiment [8] were 116% and 82.3%, respectively.

For the molecule `O=C(Nc1ccc(NC(=O)c2cc(=O)[nH]c3ccccc23)cc1)Nc1cccc(Cl)c1`, the growth in experiment [1] was 68.6%; in experiment [2], 79%; in experiment [3], 97%; in experiment [4] it was 89.9%; in experiment [5] it was 76%; in experiment [6], 82%. In addition, the figures for the growth in experiment [7] and in experiment [8] were 83.6% and -55.9% (active), respectively.

Regarding `O=C(/C=C/c1ccc[nH]1)c1ccc(-n2ccc(C(F)(F)F)n2)c(F)c1`, the growth in experiment [1] is 70.9%; in experiment [2] it was -2.69% (active); in experiment [3], 99.3%; in experiment [4], 103%; in experiment [5], 30.9%; in experiment [6], 85.6%. Also, the growth in experiment [7] was 94.2%; in experiment [8], 29.6%.

On to `CC(Oc1ccc(C(=O)O)cc1C(F)(F)F)c1ccc(Oc2ccccc2)cn1` (stereo not given), for which the growth in experiment [1] was 100%; in experiment [2], 89.1%; in experiment [3] it was 77.4%; in experiment [4] it was 103%; in experiment [5] it was 89.5%; in experiment [6] it was 103%. For the same molecule, the figures for the growth in experiment [7] and in experiment [8] were 108% and 92.2%, respectively.

As for `CCCCCN1C=C/C(=C\C(=O)N2CCCc3ccccc32)c2ccccc21`, the growth in experiment [1] is 68.2%; in experiment [2], 79.7%; in experiment [3], 97%; in experiment [4], 88.8%; in experiment [5], 91%; in experiment [6] it was 66.5%. For the same molecule, the values for the growth in experiment [7] and in experiment [8] were 102% and 90.4%, respectively.

On to `Cc1nnc2c(Cc3ccccc3)nc3ccccc3n12`, for which the growth in experiment [1] is 92.4%; in experiment [2], 91.8%; in experiment [3] it was 93.2%; in experiment [4] it was 97.3%; in experiment [5] it was 97.9%; in experiment [6], 93.1%. Also, the growth in experiment [7] is 97.8%; in experiment [8], 97.5%.

Take `N#Cc1c(NC(=O)NCc2ccccc2)sc2c1CCCC2`: the growth was 40% in experiment [1]; 24.1% in experiment [2]; -35.3% (active) in experiment [3]; 24% in experiment [4]; 19.5% in experiment [5]; 12.2% in experiment [6]. Further, the growth in experiment [7] is 22.4%; in experiment [8] it was 20.5%.

For `CNC(=O)c1cccc(Cn2nc(C)c(NC(=O)c3ccc(COc4ccc(C(F)(F)F)cc4C)cc3)c2C)c1`, the growth in experiment [1] is 6.16% (active); in experiment [2], 19.7%; in experiment [3], 36.2%; in experiment [4], 77.3%; in experiment [5], 21.7%; in experiment [6], 29.2%. For the same molecule, the growth is 68.5% in experiment [7] and 61.7% in experiment [8].

For the molecule `COc1cccc(-c2ccc3c(c2)NC(=O)/C3=C\c2ccc[nH]2)c1`, the growth in experiment [1] was 13.6%; in experiment [2], 36.6%; in experiment [3], 8.7% (active); in experiment [4], 25.1%; in experiment [5] it was 11.3%; in experiment [6], 23.5%. Besides, the growth in experiment [7] was 25.4%; in experiment [8], 9.35% (active).

Consider `COc1cc2c3c(c4c5ccccc5[nH]c4c2c(OC)c1OC)C(=O)N(CCN1CCOCC1)C3=O`, for which the growth was 66% in experiment [1]; 73.5% in experiment [2]; 73.9% in experiment [3]; 32.4% in experiment [4]; 32% in experiment [5]; 19.7% in experiment [6]. For the same molecule, the figures for the growth in experiment [7] and in experiment [8] were 69.5% and 61%, respectively.

For the molecule `COC(=O)C(CC=O)C(=O)C(=O)Nc1cccc(C(F)(F)F)c1` (stereo not given), the growth was 77.4% in experiment [1]; 101% in experiment [2]; 107% in experiment [3]; 95.6% in experiment [4]; 104% in experiment [5]; 90.1% in experiment [6]. For the same molecule, the figures for the growth in experiment [7] and in experiment [8] were 97% and 100%, respectively.

Consider `COc1ccc(-c2nc3sccn3c2/C=C/C(=O)c2ccc3c(c2)OCO3)cc1`, for which the growth is 83.9% in experiment [1]; 81.8% in experiment [2]; 57.6% in experiment [3]; 56% in experiment [4]; -7.62% (active) in experiment [5]; 58.4% in experiment [6]. Besides, the growth in experiment [7] was 95.5%; in experiment [8], 54.2%.

For `NS(=O)(=O)c1ccc(CCN2C(=O)C=CC2=O)cc1`, the growth was 99.5% in experiment [1]; 111% in experiment [2]; 108% in experiment [3]; 106% in experiment [4]; 94.4% in experiment [5]; 99.7% in experiment [6]. Besides, the growth in experiment [7] is 95.2%; in experiment [8] it was 104%.
